ChEMBL document CHEMBL2218924, “A broad activity screen in support of a chemogenomic map for kinase signalling research and drug discovery” (Biochem J, 2013)

Assays:
[1] = target: T1, Testis-specific serine/threonine-protein kinase 1 (Homo sapiens) (UniProt Q9BXA7); conditions: at 1 µM
T1 sequence (whole entry): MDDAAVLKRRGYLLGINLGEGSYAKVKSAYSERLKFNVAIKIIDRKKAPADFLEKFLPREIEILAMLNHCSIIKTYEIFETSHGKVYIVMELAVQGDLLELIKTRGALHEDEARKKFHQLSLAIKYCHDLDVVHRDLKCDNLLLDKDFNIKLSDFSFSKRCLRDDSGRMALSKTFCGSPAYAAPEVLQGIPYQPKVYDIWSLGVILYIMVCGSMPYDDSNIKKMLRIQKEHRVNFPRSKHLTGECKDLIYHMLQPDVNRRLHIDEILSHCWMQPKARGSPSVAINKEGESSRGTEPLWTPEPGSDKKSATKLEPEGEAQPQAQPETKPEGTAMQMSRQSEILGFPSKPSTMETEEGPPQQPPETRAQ

[2] = target: T1, Testis-specific serine/threonine-protein kinase 1 (Homo sapiens); conditions: at 10 µM
[3] = target: T2, Testis-specific serine/threonine-protein kinase 2 (Homo sapiens) (UniProt Q96PF2); conditions: at 10 µM
T2 sequence (whole entry): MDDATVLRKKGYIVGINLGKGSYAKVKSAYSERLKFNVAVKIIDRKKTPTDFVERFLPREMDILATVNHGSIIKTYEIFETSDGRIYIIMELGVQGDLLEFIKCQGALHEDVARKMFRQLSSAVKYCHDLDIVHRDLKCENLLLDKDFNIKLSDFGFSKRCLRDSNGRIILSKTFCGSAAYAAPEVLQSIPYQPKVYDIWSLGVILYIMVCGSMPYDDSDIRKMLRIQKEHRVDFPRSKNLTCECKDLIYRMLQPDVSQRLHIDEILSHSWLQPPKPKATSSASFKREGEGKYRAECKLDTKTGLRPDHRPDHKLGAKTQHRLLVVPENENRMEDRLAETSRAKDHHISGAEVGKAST

[4] = target: T3, Tyrosine-protein kinase Tec (Homo sapiens) (UniProt P42680); conditions: at 1 µM
T3 sequence (whole entry): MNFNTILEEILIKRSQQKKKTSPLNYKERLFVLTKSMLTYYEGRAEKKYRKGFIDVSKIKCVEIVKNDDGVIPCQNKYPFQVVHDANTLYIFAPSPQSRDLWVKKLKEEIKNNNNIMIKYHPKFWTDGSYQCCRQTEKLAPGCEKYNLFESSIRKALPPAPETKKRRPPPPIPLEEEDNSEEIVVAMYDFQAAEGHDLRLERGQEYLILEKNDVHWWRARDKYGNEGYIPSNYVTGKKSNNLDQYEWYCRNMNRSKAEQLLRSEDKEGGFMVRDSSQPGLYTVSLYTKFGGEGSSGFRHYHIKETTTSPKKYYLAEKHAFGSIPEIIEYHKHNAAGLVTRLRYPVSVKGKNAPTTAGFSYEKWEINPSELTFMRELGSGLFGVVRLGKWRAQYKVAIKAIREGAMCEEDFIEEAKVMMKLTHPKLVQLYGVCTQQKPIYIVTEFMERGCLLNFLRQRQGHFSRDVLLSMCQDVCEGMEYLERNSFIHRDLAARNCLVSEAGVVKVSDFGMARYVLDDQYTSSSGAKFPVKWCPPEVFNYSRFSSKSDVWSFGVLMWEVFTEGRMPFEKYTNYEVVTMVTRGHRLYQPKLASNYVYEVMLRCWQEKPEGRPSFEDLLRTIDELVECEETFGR

[5] = target: T3, Tyrosine-protein kinase Tec (Homo sapiens); conditions: at 10 µM
[6] = target: High affinity nerve growth factor receptor (Homo sapiens) (UniProt P04629); conditions: at 1 µM
[7] = target: High affinity nerve growth factor receptor (Homo sapiens) (UniProt P04629); conditions: at 10 µM
[8] = target: BDNF/NT-3 growth factors receptor (Homo sapiens) (UniProt Q16620); conditions: at 1 µM
[9] = target: Angiopoietin-1 receptor (Homo sapiens) (UniProt Q02763); conditions: at 1 µM
[10] = target: Angiopoietin-1 receptor (Homo sapiens) (UniProt Q02763); conditions: at 10 µM

Angiopoietin-1 receptor (Homo sapiens), sequence (Q02763 whole entry): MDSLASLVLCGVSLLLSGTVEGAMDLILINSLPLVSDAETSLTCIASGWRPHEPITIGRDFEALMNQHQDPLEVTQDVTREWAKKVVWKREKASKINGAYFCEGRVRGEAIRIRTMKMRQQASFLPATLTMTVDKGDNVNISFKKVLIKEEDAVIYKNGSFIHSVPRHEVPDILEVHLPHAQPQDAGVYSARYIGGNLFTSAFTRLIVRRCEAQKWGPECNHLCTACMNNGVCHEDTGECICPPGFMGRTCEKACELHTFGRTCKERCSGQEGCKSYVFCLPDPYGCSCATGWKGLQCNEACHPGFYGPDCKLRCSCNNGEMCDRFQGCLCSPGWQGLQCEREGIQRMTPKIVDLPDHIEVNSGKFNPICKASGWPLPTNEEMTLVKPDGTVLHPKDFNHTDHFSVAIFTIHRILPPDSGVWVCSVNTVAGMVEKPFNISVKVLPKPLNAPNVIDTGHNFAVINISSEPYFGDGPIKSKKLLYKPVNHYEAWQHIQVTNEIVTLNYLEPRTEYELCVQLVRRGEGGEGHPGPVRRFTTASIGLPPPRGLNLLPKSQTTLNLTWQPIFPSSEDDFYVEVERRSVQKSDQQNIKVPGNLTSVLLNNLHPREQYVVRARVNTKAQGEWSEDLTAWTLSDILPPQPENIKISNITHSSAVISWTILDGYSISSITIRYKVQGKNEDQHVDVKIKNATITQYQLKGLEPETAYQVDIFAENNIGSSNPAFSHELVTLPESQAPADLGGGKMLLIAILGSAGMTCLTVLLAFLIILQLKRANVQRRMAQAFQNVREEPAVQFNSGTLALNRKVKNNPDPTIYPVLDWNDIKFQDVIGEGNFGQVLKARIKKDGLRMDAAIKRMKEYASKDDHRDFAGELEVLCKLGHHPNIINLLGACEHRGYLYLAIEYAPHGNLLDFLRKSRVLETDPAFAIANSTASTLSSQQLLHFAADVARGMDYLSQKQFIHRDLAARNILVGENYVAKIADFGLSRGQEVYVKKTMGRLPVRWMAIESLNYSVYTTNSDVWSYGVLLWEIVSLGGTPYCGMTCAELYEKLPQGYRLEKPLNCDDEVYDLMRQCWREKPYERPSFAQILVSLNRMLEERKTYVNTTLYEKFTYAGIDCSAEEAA
High affinity nerve growth factor receptor (Homo sapiens), sequence (P04629 33-796 limits assumed): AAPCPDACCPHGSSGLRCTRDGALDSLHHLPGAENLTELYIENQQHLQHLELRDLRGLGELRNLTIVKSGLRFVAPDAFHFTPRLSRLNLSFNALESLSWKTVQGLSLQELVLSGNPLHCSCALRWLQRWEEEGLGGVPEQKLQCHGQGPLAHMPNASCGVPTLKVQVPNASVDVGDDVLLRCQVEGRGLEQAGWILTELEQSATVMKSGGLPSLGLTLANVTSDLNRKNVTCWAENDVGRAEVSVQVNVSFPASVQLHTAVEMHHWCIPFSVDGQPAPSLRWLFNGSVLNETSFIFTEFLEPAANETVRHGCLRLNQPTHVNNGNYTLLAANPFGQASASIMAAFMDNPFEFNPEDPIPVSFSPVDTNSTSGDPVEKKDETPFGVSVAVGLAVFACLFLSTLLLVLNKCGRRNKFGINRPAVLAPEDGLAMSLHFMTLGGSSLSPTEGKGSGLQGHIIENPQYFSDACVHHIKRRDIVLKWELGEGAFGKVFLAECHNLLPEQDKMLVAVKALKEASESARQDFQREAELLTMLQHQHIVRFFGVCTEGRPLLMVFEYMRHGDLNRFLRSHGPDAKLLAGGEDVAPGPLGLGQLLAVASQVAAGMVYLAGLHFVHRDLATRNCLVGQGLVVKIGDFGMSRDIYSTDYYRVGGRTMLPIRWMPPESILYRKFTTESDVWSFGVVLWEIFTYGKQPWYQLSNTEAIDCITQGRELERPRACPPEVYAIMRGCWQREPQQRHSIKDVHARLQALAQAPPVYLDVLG
BDNF/NT-3 growth factors receptor (Homo sapiens), sequence (Q16620 32-822 limits assumed): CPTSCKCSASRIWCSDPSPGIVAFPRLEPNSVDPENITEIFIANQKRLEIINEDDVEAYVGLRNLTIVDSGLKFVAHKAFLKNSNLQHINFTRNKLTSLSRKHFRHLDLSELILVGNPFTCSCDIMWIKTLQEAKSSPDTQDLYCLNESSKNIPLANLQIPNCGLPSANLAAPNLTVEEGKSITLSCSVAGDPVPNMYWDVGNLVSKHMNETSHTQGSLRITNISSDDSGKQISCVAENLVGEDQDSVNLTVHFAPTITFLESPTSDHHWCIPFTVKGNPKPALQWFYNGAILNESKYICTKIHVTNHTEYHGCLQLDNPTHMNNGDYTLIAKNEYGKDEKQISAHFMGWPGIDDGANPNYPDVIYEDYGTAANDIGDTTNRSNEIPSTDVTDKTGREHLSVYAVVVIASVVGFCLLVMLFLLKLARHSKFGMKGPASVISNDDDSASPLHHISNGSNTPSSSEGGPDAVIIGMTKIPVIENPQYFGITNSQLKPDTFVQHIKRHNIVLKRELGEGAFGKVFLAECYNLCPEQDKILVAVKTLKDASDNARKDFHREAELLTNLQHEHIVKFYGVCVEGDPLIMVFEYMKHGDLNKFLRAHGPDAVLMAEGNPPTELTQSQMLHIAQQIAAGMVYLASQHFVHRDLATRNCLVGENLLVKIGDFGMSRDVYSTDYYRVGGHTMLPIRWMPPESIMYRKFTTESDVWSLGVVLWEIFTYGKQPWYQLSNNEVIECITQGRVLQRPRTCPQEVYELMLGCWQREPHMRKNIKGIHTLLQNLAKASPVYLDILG

Structure (SMILES) | residual activity [1] [%] | residual activity [2] [%] | residual activity [3] [%] | residual activity [4] [%] | residual activity [5] [%] | residual activity [6] [%] | residual activity [7] [%] | residual activity [8] [%] | residual activity [9] [%] | residual activity [10] [%]
Nc1n[nH]c2nc3ccccc3nc12 | 85 | 87 | 71 | 81 | 86 | 86 | 67 | 84 |  | 
CCOC(=O)c1c(C)[nH]c(/C=C2\C(=O)Nc3ccccc32)c1C | 93 | 83 | 97 | 88 | 92 | 13 | 32 | 73 |  | 
Nc1ncnc2c1c(-c1ccc(Oc3ccccc3)cc1)cn2C1CCCC1 | 94 | 86 | 93 |  |  | 26 | -1 | 44 | 12 | 3
O=c1cc(N2CCNCC2)oc2c(-c3ccccc3)cccc12 | 101 | 93 | 82 |  | 80 |  |  |  | 69 | 78
Cn1c2ccccc2c2c3c(c4c5ccccc5n(CCC#N)c4c21)CNC3=O | 12 | 10 | 40 | 4 | 9 | 0 | -1 | 44 |  | 
c1ccc(-c2cnc(Nc3ccc(OCCN4CCCC4)cc3)s2)cc1 | 100 | 78 | 74 |  |  | 24 | 3 | 45 | 114 | 60
NC(=O)Nc1sc(-c2ccc(F)cc2)cc1C(N)=O | 62 | 27 | 54 |  |  |  |  | 27 | 82 | 21
CC(C)(C)c1nc2c3ccc(F)cc3c3c(=O)[nH]ccc3c2[nH]1 | 42 | 60 |  |  |  | 3 | 6 | 71 | 78 | 64
CC(C)c1nn(-c2c(Cl)cccc2Cl)c2nc(Cc3ccc(OCCO)cc3)[nH]c(=O)c12 | 91 | 94 | 79 | 90 | 85 | 87 | 74 |  |  | 86
O=C(O)/C=C/c1cc(Br)c(Br)c(Br)c1Br | 81 | 99 | 102 | 94 | 96 |  |  | 109 | 99 | 89
NC(=O)c1cccc(-c2cc(Nc3ccc(OC(F)(F)F)cc3)ncn2)c1 |  |  |  |  |  |  | 65 |  |  | 
COc1cc2ncnc(Nc3cccc(Cl)c3)c2cc1OC |  | 80 |  |  | 43 | 88 | 55 | 50 | 111 | 83
Oc1cccc(-c2nc(N3CCOCC3)c3oc4ncccc4c3n2)c1 |  |  | 74 |  |  | 93 | 118 |  | 80 | 59
O=C(Nc1ccc(Cl)cc1)c1ccccc1NCc1ccncc1 |  |  |  |  |  |  |  | 117 |  | 79
O=C1NC(=O)C(c2c[nH]c3ccccc23)=C1c1c[nH]c2ccccc12 |  |  |  |  |  | 58 | 8 | 29 |  | 
Fc1ccc(-c2nc3n(c2-c2ccncc2)CCS3)cc1 |  |  | 86 |  |  |  | 88 |  | 128 | 124
N#C/C(=C\c1ccc(O)c(O)c1)C(=O)NCc1ccccc1 |  |  |  |  |  | 64 | -1 |  | 89 | 71
COc1ccc(-c2cnc3c(-c4ccsc4)cnn3c2)cc1 | 98 | 96 |  |  |  | 76 | 88 | 66 |  | 
CN([C@@H](Cc1ccc(OS(=O)(=O)c2cccc3cnccc23)cc1)C(=O)N1CCN(c2ccccc2)CC1)S(=O)(=O)c1cccc2cnccc12 |  |  |  |  |  |  |  | 79 |  | 72
Cc1cc(C)c(/C=C2\C(=O)Nc3ccccc32)[nH]1 |  | 75 |  | 100 |  | 1 | 0 | 40 | 74 | 82
N#Cc1c(NC(=O)c2cccc3ccccc23)sc2c1CCCC2 |  |  |  | 94 | 69 | 81 | 87 |  |  | 
O=c1cc(N2CCOCC2)oc2c(-c3ccccc3)cccc12 |  |  | 68 |  |  | 79 | 71 |  | 71 | 64
O=C(Nc1nc2ccccc2n1CCN1CCOCC1)c1cccc([N+](=O)[O-])c1 |  |  | 87 |  |  | 20 | 29 | 46 | 80 | 40
COc1ccc2c(c1)c(C1=C(c3c[nH]c4ccccc34)C(=O)NC1=O)cn2CCCN(C)C |  |  |  |  | 63 | 72 | 35 | 77 | 99 | 36
N#C/C(=C1/Nc2ccccc2S1)c1ccnc(NCCc2cccnc2)n1 |  |  | 68 | 79 | 17 | 56 | 11 | 76 |  | 
O=C1NC(=O)C(c2cn(CCCn3ccnc3)c3ccccc23)=C1Nc1ccccc1 |  |  |  |  |  | 1 | 9 | 44 | 55 | 32
Nc1nc(Nc2ccc(S(N)(=O)=O)cc2)nn1C(=O)c1c(F)cccc1F |  |  | 76 | 82 | 34 | 41 | 5 | 54 | 36 | 0
CSc1nc(-c2ccc(F)cc2)c(-c2ccnc(NC(C)c3ccccc3)c2)[nH]1 (stereo not drawn) |  |  | 101 |  | 63 |  | 39 | 3 | 91 | 41
Nc1nccc(-c2c(-c3ccc(F)cc3)ncn2C2CCNCC2)n1 |  |  |  |  | 77 | 100 | 74 | 118 |  | 
Nc1ncnc2[nH]nc(Nc3ccc(F)cc3)c12 | 108 |  |  | 82 | 21 | 78 | 40 | 123 | 104 | 79
